SMILES strings stand for the structures. The source made the active and inactive calls. Unless noted, how the calls were made is not given here.

From PubChem BioAssay come the findings set out here.

The nature of one assay: modifiers of HSF1 nuclear foci, imaging, Selleck Cancer Library (AID 1347162; in the data active means plate-normalised HSF1 focus index below about 0.46). The conditions noted are these: human cells, at 10 µM; SSMD: measured here: HSF1 foci SSMD mean; cell count: measured here: cell number; plate-normalised HSF1 focus index: stronger effect = lower value.
Turning to `O=C(Nc1ncc([N+](=O)[O-])s1)c1ccc([N+](=O)[O-])c(Cl)c1`, the cell count came to 7090, the plate-normalised HSF1 focus index is 1.15 (inactive) and the SSMD amounted to 2.47.

For the molecule `CC1=NN(c2ccc(C(=O)O)cc2)C(=O)/C1=C\c1ccc(-c2cc(C)c(C)cc2[N+](=O)[O-])o1`, the cell count amounted to 6690, the SSMD is 1.04 and the plate-normalised HSF1 focus index was 1.07 (inactive).

With `COCCN1C2=C(C(=O)c3ccccc3C2=O)N(Cc2cnccn2)C1C` (stereo unspecified), the cell count amounted to 6910, the plate-normalised HSF1 focus index was 1.13 (inactive) and the SSMD stood at 2.27.

Regarding `COC(=O)c1ccc(O)c(NC(=O)COc2ccc(C34CC5CC(CC(C5)C3)C4)cc2)c1`, the plate-normalised HSF1 focus index was 0.766 (inactive), the SSMD was -6.52 and the cell count was 7200.

On to `O=C1Nc2ccc(-c3cccnc3)cc2/C1=C/c1ccc[nH]1`, for which the SSMD is -1.39, the plate-normalised HSF1 focus index was 0.916 (inactive) and the cell count amounted to 7060.

As for `N#CC[C@@H](C1CCCC1)n1cc(-c2ncnc3[nH]ccc23)cn1`, the plate-normalised HSF1 focus index is 1.12 (inactive), the cell count was found to be 7030 and the SSMD worked out at 2.05.

As for `C=C1/C(=C/C=C2\CCC[C@]3(C)[C@@H]([C@H](C)/C=C/[C@@H](C)C(C)C)CC[C@@H]23)C[C@@H](O)C[C@@H]1O`, the SSMD worked out at 1.3, the cell count was determined as 6600 and the plate-normalised HSF1 focus index is 1.07 (inactive).

Consider `CCCCCCCCCCCCCCCCCCOP(=O)(O)OC1CC[N+](C)(C)CC1`, for which the cell count is 7160, the SSMD was -3.23 and the plate-normalised HSF1 focus index is 0.793 (inactive).

For the molecule `CCCCCc1ccc(/C=C/[C@H](O)[C@@H](CO)NC)cc1`, the SSMD worked out at 1.63, the plate-normalised HSF1 focus index is 1.1 (inactive) and the cell count worked out at 6120.

Take `O=c1c2ccccc2[nH]c(=S)n1CCN1CCC(=C(c2ccc(F)cc2)c2ccc(F)cc2)CC1`: the cell count amounted to 6860, the SSMD is 4.04 and the plate-normalised HSF1 focus index was 1.24 (inactive).

Consider `NC(=NCCC[C@H](N)C(=O)O)N[N+](=O)O`, for which the cell count was 7230, the SSMD stood at 2.98 and the plate-normalised HSF1 focus index was 1.18 (inactive).

As to `CO[C@H]1/C=C\C=C(/C)C(=O)NC2=CC(=O)C(NCCN(C)C)=C(C[C@@H](C)C[C@H](OC)[C@H](O)[C@@H](C)/C=C(\C)[C@@H]1OC(N)=O)C2=O`, the SSMD was determined as 3.16, the plate-normalised HSF1 focus index was 1.12 (inactive) and the cell count is 7300.

With `N#C/C(=C1/Nc2ccccc2S1)c1ccnc(NCCc2cccnc2)n1`, the plate-normalised HSF1 focus index is 1.16 (inactive), the cell count came out at 6770 and the SSMD was determined as 2.72.

The nature of a further assay: phospholipid biosynthesis inhibitors in animal cells, primary screen, cell-based, LOPAC library, screen 4 (AID 1347384). The conditions noted are these: phospholipid biosynthesis inhibition screen, at 10 µM.
`CCCCCc1ccc(/C=C/C(=O)Nc2cc(Cl)ccc2C(=O)O)cc1`: the outcome was inactive.

On to `C[N+](C)(C)CCOP(=O)(O)OP(=O)(O)OC[C@H]1O[C@@H](n2ccc(N)nc2=O)C(O)[C@H]1O` (stereo partly specified), for which the molecule was classed as inactive.

As to `CCOC(=O)c1ccc(C#Cc2ccc3c(c2)CC(C)(C)CS3)nc1`, the result was inactive.

On to `CC1=NN(c2cccc(C(=O)O)c2)C(=O)/C1=C\c1ccc(-c2ccc(Cl)c(C(=O)O)c2)o1`, for which the molecule was called inactive.

With `O=C(Nc1cc(C(F)(F)F)cc(C(F)(F)F)c1)Nc1c(Br)cc(Br)cc1-c1nn[nH]n1`, the call was inactive.

Consider `C[C@H](CSC(=O)c1ccccc1)C(=O)N1C[C@@H](Sc2ccccc2)CC1C(=O)O` (stereo partly specified), for which the outcome was inactive.

As for `CO/N=C(\C(=O)N[C@@H]1C(=O)N2C(C(=O)O)=C(CSc3nc(=O)c(=O)[nH]n3C)CSC12)c1csc(N)n1` (stereo partly specified), the outcome was inactive.

Consider `C=CC1=C(C)c2cc3[nH]c(cc4nc(cc5[nH]c(cc1n2)c(C)c5CCC(=O)O)C(CCC(=O)O)=C4C)c(C)c3C=C`, for which the call was inactive.

Consider `C[C@@H]1CCN(C(=O)C(CCCN=C(N)N)NS(=O)(=O)c2cccc3c2NC[C@H](C)C3)C(C(=O)O)C1` (stereo partly specified), for which the call was inactive.

As to `O=CN(O)CCCP(=O)(O)O`, the molecule was called inactive.

For `NC(=O)c1cc[n+](CC2=C(C(=O)O)N3C(=O)[C@@H](NC(=O)[C@@H](c4ccccc4)S(=O)(=O)O)[C@H]3SC2)cc1`, the outcome was inactive.

In the case of `N[C@H](C(=O)O)[C@H](O)c1ccc(O)c(O)c1`, the molecule was called inactive.

For `O=C(/C=C/c1ccc(O)cc1)CC(=O)/C=C/c1ccc(O)cc1`, the outcome was inactive.

For the molecule `CC[N+](CC)(CC)CC`, the molecule was called inactive.

On to `C[N+]1(C)C2CC(OC(=O)[C@H](CO)c3ccccc3)CC1C1OC12` (stereo partly specified), for which the call was inactive.

Regarding `c1ccc(-c2cnn3cc(-c4ccc(OCCN5CCOCC5)cc4)cnc23)cc1`, the outcome was inactive.

With `O.O.[NH2-].[NH2-].[NH2-].[NH2-].[NH2-].[NH2-].[NH2-].[NH2-].[NH2-].[NH2-].[NH2-].[NH2-].[NH2-].[NH2-].[Ru+4].[Ru+5].[Ru+5]`, the molecule was classed as inactive.

Regarding `CC(C)CC(NP(=O)(O)O[C@@H]1O[C@@H](C)[C@H](O)[C@@H](O)[C@H]1O)C(=O)NC(Cc1c[nH]c2ccccc12)C(=O)O` (stereo partly specified), the molecule was classed as inactive.

As to `Cc1nc(C#Cc2cccnc2)cs1`, the outcome was inactive.

As to `CO[C@H]1C[C@@H]2CC[C@@H](C)[C@@](O)(O2)C(=O)C(=O)N2CCCC[C@@H]2C(=O)OC([C@H](C)C[C@@H]2CC[C@@H](OC(=O)C(C)(CO)CO)[C@H](OC)C2)CC(=O)[C@H](C)/C=C(\C)[C@@H](O)[C@@H](OC)C(=O)[C@H](C)C[C@H](C)/C=C/C=C/C=C/1C` (stereo partly specified), the molecule was called inactive.

For `C[N+]1(C)CCC(OC(=O)C(c2ccccc2)c2ccccc2)CC1`, the call was inactive.

Take `CCOC(=O)CN1C(=O)c2ccc3c4c(ccc(c24)C1=O)C(=O)N(CC(=O)OCC)C3=O`: the molecule was classed as inactive.

Regarding `Cc1cc(Nc2ncc3cc(-c4c(Cl)cccc4Cl)c(=O)n(C)c3n2)ccc1F`, the molecule was called inactive.

`CCN(CC)c1ncnc2c1ncn2[C@@H]1O[C@H](COP(=O)(O)OP(=O)(O)C(Br)(Br)P(=O)(O)O)[C@@H](O)[C@H]1O`: the call was inactive.

As for `CCOc1ncc(S(=O)(=O)N2CCN(CC)CC2)cc1-c1nc2c(CC)n(CCOC)nc2c(=O)[nH]1`, the molecule was classed as inactive.

`O=C(O)C1=CS[C@@H]2/C(=C\c3cnc4n3CCOC4)C(=O)N12`: the result was inactive.

`NC(=S)c1ccc[n+]([C@@H]2O[C@@H](COP(=O)(O)OP(=O)(O)OC[C@H]3O[C@@H](n4cnc5c(N)ncnc54)C(OP(=O)(O)O)[C@H]3O)C(O)C2O)c1` (stereo partly specified): the molecule was classed as inactive.
